Assay [1] is described as follows: yeast TOR pathway RPL19A-GFP modulators, primary screen, cell-based, S. cerevisiae, multiplex flow cytometry (AID 1862; in the data active = percent of DMSO control GFP below about 86%;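 also: lower values mimic rapamycin by blocking the RPL19A rise seen in DMSO cells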). The following applies: S. cerevisiae RPL19A-GFP strain, flow cytometry fluorescence, 3 h; at 10 µM; stronger effect = lower value. A general note: In flow cytometry, cells or beads pass a laser one at a time.
Assay [2] can be described thus: modulators of MEP2-GFP levels in yeast, primary screen, S. cerevisiae, multiplex flow cytometry (AID 1867;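 active = GFP response, as percent of the DMSO control, above the screen-wide mean plus 3 SD, about 139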;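 also: median GFP channel fluorescence of barcode-gated MEP2-GFP cells measured by flow cytometry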). To be noted: S. cerevisiae MEP2-GFP strain, 3 h, at 10 µM, stronger effect = higher value, 100% means same as DMSO wells.
Assay [3] can be described thus: modulators of CIT2-GFP expression in yeast, primary screen, S. cerevisiae, GFP fusion, multiplex flow cytometry (AID 1870).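 Also: barcoded CIT2-GFP strain pooled with four other GFP strains with rapamycin as positive control; median GFP fluorescence per well over plate mean of DMSO wells so 100% = DMSO.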 To be noted: 3 h, at 10 µM, stronger effect = higher value.
Assay [4] can be described thus: modulators of LAP4-GFP expression in yeast, primary screen, S. cerevisiae, multiplex flow cytometry (AID 1873;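 active = GFP signal, as percent of the solvent control, above the screen mean plus 3 SD, about 149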). The following applies: 3 h, at 10 µM, stronger effect = higher value.
Assay [5] can be described thus: modulators of AGP1-GFP expression in yeast TOR pathway, primary screen, cell-based, multiplex flow cytometry, S. cerevisiae (AID 1887;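 active = GFP signal above the screen-wide mean plus 3 SD, that is over about 124.5% of the solvent control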;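 also: AGP1-GFP fusion strain of S. cerevisiae within a five-strain barcoded multiplex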). The following applies: 3 h, at 10 µM, stronger effect = higher value.
Assay [6] can be described thus: inhibitors of CD8+ T cell-vesicle binding, pilot screen, LFA-1/ICAM-1 modulator project, MLPCN validation set, flow cytometry (AID 2523;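 active = response below a set limit, under 55% cells CD8-positive and vesicle-bound, and CD8 cells' 90th-percentile brightness under 279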;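 as to vesicle binding response: mean PE anti-B7-1 fluorescence of CD8+ cells relative to row control; 100% = QL9-loaded vesicles with DMSO vehicle in the same plate row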). The following applies: 2C mouse CD8+ T cells, at 7 µM, stronger effect = lower value; double positive events: measured here: CD8+/vesicle+ event percentage.
Assay [7] deals with Integrin beta-1 (Homo sapiens) + Integrin alpha-4 (Homo sapiens) (UniProt P13612+P05556). The assay can be described thus: inhibition of HUTS-21 binding to VLA-4, pilot screen, VLA-4 allosteric modulator project, U937 cells, HUTS-21 mAb, flow cytometry, validation set (AID 2674;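 active = inhibition above 50%, about 3 SD of the validation set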;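 also: antibody binding induced by the VLA-4 ligand LDV present at three times its Kd; 0% = LDV ligand with antibody and no compound and 100% = antibody without LDV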). The following applies: HUTS-21 LIBS mAb binding, at 6.7 µM, stronger effect = higher value, binding induced by LDV ligand.

Assay [8] can be described thus: superoxide lowering in aged yeast cells, pilot screen, validation compound set (AID 2706;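 active = superoxide response below 65% of plate, a cut near 3 SD across the whole screen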;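 also: yeast exposed to compound for one week at 30 degrees C before staining; 100% = mean of all compound wells on the same plate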). To be noted: S. cerevisiae aging, superoxide DHE fluorescence; at 10 µM; stronger effect = lower value.
Assay [9] addresses Beta-adrenergic receptor kinase 1 (Homo sapiens) (UniProt P25098). Nature of the assay: GRK2 binders displacing RNA aptamer, biochemical, validation, human GRK2, bead flow cytometry (AID 488806;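 active = aptamer binding inhibition above 30%, about 3 SD of noise from non-fluorescent compounds; inactive = inhibition at or below 30%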). To be noted: bead-bound GRK2, FAM-aptamer displacement, at 10 µM, stronger effect = higher value.
The target of assay [10] is Beta-2 adrenergic receptor (Homo sapiens) (UniProt P07550). Nature of the assay: beta2AR agonists driving receptor internalization, pilot screen, cell-based, FAP fluorogen, flow cytometry, validation set (AID 504459;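 active = percent response above 42, roughly 3 SD of non-fluorescent test compounds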;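 also: agonist-driven loss of surface beta2AR via internalization measured by FAP dye flow cytometry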). The following applies: Am2.2-beta2AR cells, FAP surface receptor flow cytometry; at 10 µM; stronger effect = higher value.
For assay [11], the target named is AP-2 complex subunit beta (Homo sapiens) (UniProt P63010). The assay can be described thus: inhibitors of arrestin peptide binding to AP2, pilot screen, biochemical, validation set, GST-AP2 beads, flow cytometry (AID 504541;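 active = inhibition above 54%, about 3 SD of non-fluorescent compounds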;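 also: AP2 carries R879A mutation and is captured from E. coli lysate; bead-bound FITC arrestin peptide fluorescence measuring arrestin peptide binding to AP2; 0% = DMSO wells and 100% = excess unlabeled arrestin peptide control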). To be noted: FITC arrestin peptide, at 10 µM, stronger effect = higher value, AP2 beta2 appendage fragment, R879A mutant.
Assay [12] can be described thus: yeast V-ATPase proton transport modulators, S. cerevisiae, pHLuorin, HTS validation (AID 504600; in the data active = response above about 15%;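 also: plate controls were DMSO for no effect and reference compound for full effect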). To be noted: S. cerevisiae pHLuorin cytosolic pH, at 10 µM, stronger effect = higher value.
Assay [13] relates to anti-desmoglein-3 scFv antibody binding to human DSG3. The assay can be described thus: inhibitors of anti-DSG3 scFv binding to DSG3, pilot screen, biochemical, validation compound set, bead-based, flow cytometry (AID 588368;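 active = binding below the plate cutoff, the plate median minus 3 SD, with a reading above zero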;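 also: signal is the median channel fluorescence of bead-bound GFP antibody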). The following applies: Protein G beads, DSG3-Fc, scFv-GFP binding, at 10 µM, stronger effect = lower value.
A short description of assay [14]: inhibitors of fungal efflux pumps CDR1, CDR2, MDR1, pilot screen, validation compound set, multiplex, phenotypic (AID 588506;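 active = efflux inhibition above 0.42, the validation set average plus 4 SD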;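 also: Nile Red retained in cells so higher fluorescence means more efflux inhibition; 0 = negative control wells and 1 = enniatin B 25 µM full block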). To be noted: S. cerevisiae pump-expressing triplex, Nile Red efflux flow cytometry; at 10 µM; stronger effect = higher value; the pumps come from Candida albicans.
Assay [15] concerns the target ATP-binding cassette sub-family B member 6 (Homo sapiens) (UniProt Q9NP58). The assay can be described thus: ABCB6 transporter inhibitors, pilot screen, K562-ABCB6 cells, flow cytometry, validation set (AID 588550;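 active = inhibition above the screen-wide mean plus 3 SD, about 51%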;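 also: 0% = DMSO wells and 100% = benzethonium chloride 70 µM positive control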). To be noted: K562-ABCB6 porphyrin accumulation, 1 h, at 10 µM, stronger effect = higher value.
A short description of assay [16]: promoters of myeloid differentiation in arrested cells, primary screen, cell-based, GFP/MAC1 double positive, flow cytometry, validation set (AID 588685;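 active = differentiation response of at least 50%, scaled between solvent and reference control, from cells with both markers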;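 also: compound exposure lasts four days before antibody staining and flow analysis; 0% = DMSO wells and 100% = 5 µM fulvestrant positive control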). To be noted: ER-HoxA9 marrow cells, stronger effect = higher value, normalized: vehicle 0, fulvestrant 100.

Inconclusive results are not listed. Activity calls are given as the source filed them.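 The calls were made as follows, unless noted: active = percent response above a set limit, the screen-wide mean plus 3 SD (cut at about 130% in these data); inactive = the rest.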

We go through 5 compounds from PubChem BioAssay.

Beta-2 adrenergic receptor (Homo sapiens), sequence (P07550 whole entry, looked up): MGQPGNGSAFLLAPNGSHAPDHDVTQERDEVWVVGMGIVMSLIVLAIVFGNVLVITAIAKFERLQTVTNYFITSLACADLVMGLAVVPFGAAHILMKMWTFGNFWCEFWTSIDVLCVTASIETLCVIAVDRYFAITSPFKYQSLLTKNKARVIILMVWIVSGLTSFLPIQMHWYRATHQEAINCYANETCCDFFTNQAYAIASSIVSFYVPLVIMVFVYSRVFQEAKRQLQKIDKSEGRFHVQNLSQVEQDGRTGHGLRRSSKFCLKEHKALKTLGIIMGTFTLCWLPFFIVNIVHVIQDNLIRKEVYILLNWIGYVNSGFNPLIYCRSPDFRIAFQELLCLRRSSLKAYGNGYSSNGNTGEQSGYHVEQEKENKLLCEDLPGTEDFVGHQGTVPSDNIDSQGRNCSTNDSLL
Beta-adrenergic receptor kinase 1 (Homo sapiens), sequence (P25098 whole entry, looked up): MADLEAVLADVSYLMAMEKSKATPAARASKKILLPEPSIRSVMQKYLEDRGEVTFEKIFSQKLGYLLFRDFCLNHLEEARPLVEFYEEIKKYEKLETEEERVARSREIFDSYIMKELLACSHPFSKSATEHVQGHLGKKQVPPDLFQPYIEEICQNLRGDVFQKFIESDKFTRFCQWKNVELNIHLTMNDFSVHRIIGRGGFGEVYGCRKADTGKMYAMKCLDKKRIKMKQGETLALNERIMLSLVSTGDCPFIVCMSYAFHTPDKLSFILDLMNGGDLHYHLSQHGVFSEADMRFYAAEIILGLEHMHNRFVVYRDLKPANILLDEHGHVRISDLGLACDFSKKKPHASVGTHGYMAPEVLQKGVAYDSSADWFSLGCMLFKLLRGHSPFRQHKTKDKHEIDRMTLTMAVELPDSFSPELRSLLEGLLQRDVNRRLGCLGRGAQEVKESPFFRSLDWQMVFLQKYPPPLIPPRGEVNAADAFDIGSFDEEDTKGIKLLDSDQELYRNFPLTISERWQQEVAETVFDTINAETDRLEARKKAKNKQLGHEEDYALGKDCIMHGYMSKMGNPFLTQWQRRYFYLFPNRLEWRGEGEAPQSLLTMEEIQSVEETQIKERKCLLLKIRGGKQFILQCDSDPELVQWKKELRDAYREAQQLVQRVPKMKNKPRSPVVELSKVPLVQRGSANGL
AP-2 complex subunit beta (Homo sapiens), sequence (P63010 whole entry, looked up, the tested form may be a part, one chain of several): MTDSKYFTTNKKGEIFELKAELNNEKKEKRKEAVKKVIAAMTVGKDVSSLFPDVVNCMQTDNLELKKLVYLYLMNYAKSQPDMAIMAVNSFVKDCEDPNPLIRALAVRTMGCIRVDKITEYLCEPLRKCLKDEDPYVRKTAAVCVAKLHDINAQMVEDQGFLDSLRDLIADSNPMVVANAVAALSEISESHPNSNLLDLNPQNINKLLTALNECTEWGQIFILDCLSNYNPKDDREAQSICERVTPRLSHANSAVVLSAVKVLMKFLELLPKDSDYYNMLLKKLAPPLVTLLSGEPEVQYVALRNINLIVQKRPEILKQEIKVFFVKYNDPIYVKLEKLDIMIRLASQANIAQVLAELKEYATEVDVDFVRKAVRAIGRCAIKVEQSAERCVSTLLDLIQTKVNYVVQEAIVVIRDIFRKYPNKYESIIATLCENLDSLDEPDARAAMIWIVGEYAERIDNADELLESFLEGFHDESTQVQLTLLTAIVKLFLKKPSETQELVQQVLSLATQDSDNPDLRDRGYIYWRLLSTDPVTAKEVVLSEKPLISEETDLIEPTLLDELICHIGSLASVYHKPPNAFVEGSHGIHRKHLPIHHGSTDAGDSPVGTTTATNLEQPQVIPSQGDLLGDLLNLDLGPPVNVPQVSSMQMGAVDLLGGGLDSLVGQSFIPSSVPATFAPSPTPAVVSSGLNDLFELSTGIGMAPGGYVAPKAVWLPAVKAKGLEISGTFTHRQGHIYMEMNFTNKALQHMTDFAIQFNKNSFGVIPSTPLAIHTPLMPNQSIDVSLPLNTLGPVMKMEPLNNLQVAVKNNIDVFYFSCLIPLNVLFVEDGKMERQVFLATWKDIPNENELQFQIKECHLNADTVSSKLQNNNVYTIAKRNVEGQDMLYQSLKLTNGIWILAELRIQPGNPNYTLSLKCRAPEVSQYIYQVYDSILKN
Integrin beta-1 (Homo sapiens) + Integrin alpha-4 (Homo sapiens), sequence (P05556 whole entry, looked up): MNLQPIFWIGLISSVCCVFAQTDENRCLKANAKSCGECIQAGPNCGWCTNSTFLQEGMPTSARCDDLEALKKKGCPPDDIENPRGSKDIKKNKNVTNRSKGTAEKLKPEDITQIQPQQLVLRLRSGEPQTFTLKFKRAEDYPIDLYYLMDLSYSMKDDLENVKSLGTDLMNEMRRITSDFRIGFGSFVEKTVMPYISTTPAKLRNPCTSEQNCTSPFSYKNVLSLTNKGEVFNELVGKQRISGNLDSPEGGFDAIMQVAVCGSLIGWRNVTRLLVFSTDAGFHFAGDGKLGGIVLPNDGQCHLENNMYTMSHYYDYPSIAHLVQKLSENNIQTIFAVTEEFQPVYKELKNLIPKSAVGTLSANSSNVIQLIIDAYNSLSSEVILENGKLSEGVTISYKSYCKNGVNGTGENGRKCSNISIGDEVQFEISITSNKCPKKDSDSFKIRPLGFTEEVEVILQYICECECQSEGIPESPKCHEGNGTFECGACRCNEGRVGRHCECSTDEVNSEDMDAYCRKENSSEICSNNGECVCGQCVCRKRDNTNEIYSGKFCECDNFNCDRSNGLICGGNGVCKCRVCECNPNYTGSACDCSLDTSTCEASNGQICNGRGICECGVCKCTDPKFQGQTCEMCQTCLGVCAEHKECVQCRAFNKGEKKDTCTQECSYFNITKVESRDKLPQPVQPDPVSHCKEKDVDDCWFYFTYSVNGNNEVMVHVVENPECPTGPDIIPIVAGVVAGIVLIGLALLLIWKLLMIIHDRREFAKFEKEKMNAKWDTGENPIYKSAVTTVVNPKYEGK
Integrin beta-1 (Homo sapiens) + Integrin alpha-4 (Homo sapiens), sequence (P13612 whole entry, looked up): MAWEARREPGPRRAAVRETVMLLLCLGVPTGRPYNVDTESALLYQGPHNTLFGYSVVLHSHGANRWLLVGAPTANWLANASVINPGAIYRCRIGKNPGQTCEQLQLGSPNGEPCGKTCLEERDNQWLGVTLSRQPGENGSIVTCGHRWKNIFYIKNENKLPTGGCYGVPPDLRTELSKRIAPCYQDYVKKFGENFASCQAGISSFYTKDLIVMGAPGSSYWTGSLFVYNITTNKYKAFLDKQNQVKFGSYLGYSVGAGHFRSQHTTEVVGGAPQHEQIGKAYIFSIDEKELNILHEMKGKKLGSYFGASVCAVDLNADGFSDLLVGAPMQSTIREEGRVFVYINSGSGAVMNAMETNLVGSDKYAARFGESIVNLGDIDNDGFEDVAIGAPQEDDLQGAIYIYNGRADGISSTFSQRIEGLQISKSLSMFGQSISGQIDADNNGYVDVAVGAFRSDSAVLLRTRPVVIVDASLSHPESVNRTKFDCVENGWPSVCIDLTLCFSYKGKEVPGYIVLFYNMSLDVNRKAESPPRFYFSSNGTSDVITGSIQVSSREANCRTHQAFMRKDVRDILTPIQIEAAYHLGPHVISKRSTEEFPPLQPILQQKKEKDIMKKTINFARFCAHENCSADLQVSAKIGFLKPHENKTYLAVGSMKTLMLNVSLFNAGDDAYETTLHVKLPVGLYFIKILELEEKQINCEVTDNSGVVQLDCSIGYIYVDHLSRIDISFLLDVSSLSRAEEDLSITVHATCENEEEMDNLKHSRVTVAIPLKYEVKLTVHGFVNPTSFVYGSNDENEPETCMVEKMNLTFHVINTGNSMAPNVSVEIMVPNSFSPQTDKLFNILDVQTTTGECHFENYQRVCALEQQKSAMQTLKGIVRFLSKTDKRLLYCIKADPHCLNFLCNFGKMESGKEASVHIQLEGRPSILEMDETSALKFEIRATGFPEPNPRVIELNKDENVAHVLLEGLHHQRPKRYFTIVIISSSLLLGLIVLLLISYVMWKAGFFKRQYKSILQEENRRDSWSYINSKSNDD
ATP-binding cassette sub-family B member 6 (Homo sapiens), sequence (Q9NP58 whole entry, looked up): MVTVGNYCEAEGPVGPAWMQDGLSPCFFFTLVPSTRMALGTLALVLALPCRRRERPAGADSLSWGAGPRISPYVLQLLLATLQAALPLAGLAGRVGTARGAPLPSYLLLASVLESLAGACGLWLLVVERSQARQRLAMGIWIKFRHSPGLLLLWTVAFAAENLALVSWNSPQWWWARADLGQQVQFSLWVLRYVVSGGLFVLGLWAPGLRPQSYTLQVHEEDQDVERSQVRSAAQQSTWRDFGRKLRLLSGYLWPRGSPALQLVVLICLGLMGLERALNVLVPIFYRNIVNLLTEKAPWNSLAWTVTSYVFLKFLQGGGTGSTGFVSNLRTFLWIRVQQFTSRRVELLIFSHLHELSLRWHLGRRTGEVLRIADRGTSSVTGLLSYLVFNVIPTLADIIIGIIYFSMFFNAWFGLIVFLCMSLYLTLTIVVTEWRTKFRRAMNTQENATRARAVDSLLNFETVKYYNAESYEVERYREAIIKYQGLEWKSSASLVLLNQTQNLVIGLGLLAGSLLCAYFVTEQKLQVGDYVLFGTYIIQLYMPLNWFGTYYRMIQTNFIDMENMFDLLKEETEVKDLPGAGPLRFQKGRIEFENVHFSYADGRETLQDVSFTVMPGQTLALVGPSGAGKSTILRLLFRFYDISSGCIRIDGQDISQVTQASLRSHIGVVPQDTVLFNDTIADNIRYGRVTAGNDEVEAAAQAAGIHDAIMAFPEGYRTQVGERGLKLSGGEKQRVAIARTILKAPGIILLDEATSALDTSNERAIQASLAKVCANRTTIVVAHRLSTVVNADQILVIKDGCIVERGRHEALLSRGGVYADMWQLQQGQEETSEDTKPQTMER

On to `COc1ccc(CNCCC(c2ccc(F)cc2)c2ccc(OC(C)C)cc2)cc1OC` (stereo not given), for which the percent of DMSO control GFP in assay [1] is 97.9% (inactive). Besides, the GFP response vs DMSO in assay [2] is 105% (inactive); in assay [4], 119% (inactive). Also, in [3], the percent response of DMSO control is 105% (inactive). In addition, the GFP response, % of DMSO in [5] was 110% (inactive). In assay [6], this compound yielded a double positive events of 66.1%. Moreover, the vesicle binding response in assay [6] was 227% (inactive). The inhibition (as a rule, the drop in the measured response relative to a control, in per cent) was 64.5% (active) in assay [7], 38.1% (inactive) in [11] and -1% (inactive) in [15]. The superoxide response (% of plate) in assay [8] is 91.3% (inactive). The aptamer binding inhibition in [9] was -14% (inactive). Also, the response in [10] is 24.3% (inactive); in [12], 0.54% (inactive). The binding (% of control) in assay [13] was 113% (inactive). The efflux inhibition (fraction of control) in assay [14] is -0.04 (inactive). Moreover, the differentiation response in assay [16] was 2.89% (inactive).
For `COc1cc(CNc2ccc(C)c(C)c2)cc(OC)c1OC`, in assay [1], the percent of DMSO control GFP is 99% (inactive). The GFP response vs DMSO is 108% (inactive) in assay [2] and 113% (inactive) in assay [4]. Besides, the percent response of DMSO control in assay [3] is 107% (inactive). For the same compound, the GFP response, % of DMSO in [5] was 111% (inactive). In addition, in assay [6], the double positive events came to 60.3%. Moreover, in [6], the vesicle binding response is 256% (inactive). Moreover, the inhibition was 6.55% (inactive) in assay [7], 16.2% (inactive) in assay [11] and -8% (inactive) in [15]. In [8], the superoxide response (% of plate) was 90.2% (inactive). The aptamer binding inhibition in assay [9] is 0% (inactive). Also, the response in assay [10] is -29.1% (inactive); in assay [12] it was -0.73% (inactive). The binding (% of control) in [13] is 101% (inactive). The efflux inhibition (fraction of control) in assay [14] was 0 (inactive). In addition, the differentiation response in assay [16] is -16.8% (inactive).
Turning to `CN(C)CCC=C1c2ccccc2CCc2ccccc21`, the percent of DMSO control GFP in assay [1] is 93.9% (inactive). In addition, the GFP response vs DMSO in assay [2] was 105% (inactive); in assay [4], 113% (inactive). Moreover, the percent response of DMSO control in assay [3] is 93.9% (inactive). Moreover, in assay [5], the GFP response, % of DMSO was 95.4% (inactive). In [6], this compound displayed a double positive events of 60.1%. Also, the vesicle binding response in [6] is 227% (inactive). Moreover, the results for the inhibition in assay [7], in assay [11] and in assay [15] were 6.4% (inactive), -8.77% (inactive) and 6% (inactive), respectively. Moreover, the superoxide response (% of plate) in [8] was 101% (inactive). Moreover, the aptamer binding inhibition in assay [9] was 2% (inactive). Further, the response in [10] is -0.14% (inactive); in assay [12], 6.98% (inactive). Besides, the binding (% of control) in assay [13] is 101% (inactive). Moreover, the efflux inhibition (fraction of control) in assay [14] was -0.17 (inactive). For the same compound, the differentiation response in assay [16] is -24.8% (inactive).
`COc1ccccc1NC(=O)N1CCc2[nH]c3ccc(Cl)cc3c2C1`: the percent of DMSO control GFP in assay [1] was 101% (inactive). The GFP response vs DMSO in assay [2] was 110% (inactive); in [4], 121% (inactive). Moreover, the percent response of DMSO control in assay [3] is 102% (inactive). Also, the GFP response, % of DMSO in [5] is 94% (inactive). The double positive events in assay [6] turned out to be 62.4%. Further, the vesicle binding response in assay [6] is 135% (inactive). Further, the inhibition in assay [7] is -11.8% (inactive); in assay [11] it was -2.38% (inactive); in assay [15] it was -33% (inactive). Besides, the superoxide response (% of plate) in assay [8] was 102% (inactive). Moreover, in assay [9], the aptamer binding inhibition is 2% (inactive). The response in assay [10] is -11.2% (inactive); in assay [12], 1.31% (inactive). Besides, the binding (% of control) in assay [13] was 121% (inactive). In assay [14], the efflux inhibition (fraction of control) was -0.42 (inactive). Further, the differentiation response in assay [16] is 18.8% (inactive).
Regarding `CC(C)(CO)CNC(=O)CC1C(=O)NCCN1CC(c1ccccc1)c1ccccc1` (stereo not given), the percent of DMSO control GFP in assay [1] is 97.8% (inactive). For the same compound, the GFP response vs DMSO in assay [2] was 106% (inactive); in [4], 114% (inactive). Besides, in [3], the percent response of DMSO control was 86.3% (inactive). In assay [5], the GFP response, % of DMSO is 96% (inactive). This compound also came in with a double positive events in assay [6] of 65.3%. Further, the vesicle binding response in [6] was 7860% (inactive). The inhibition in [7] was 3.67% (inactive); in assay [11], -0.19% (inactive); in assay [15] it was 7% (inactive). Besides, the superoxide response (% of plate) in [8] was 115% (inactive). Further, in assay [9], the aptamer binding inhibition was -1% (inactive). In addition, the values for the response in [10] and in [12] were -3.26% (inactive) and 0.18% (inactive), respectively. For the same compound, the binding (% of control) in assay [13] was 99.5% (inactive). In addition, the efflux inhibition (fraction of control) in assay [14] was 0.05 (inactive). Besides, the differentiation response in assay [16] was -8.8% (inactive).
